Dicer processing: blocks human Dicer maturation of pre-miR-21; hit rate 6% among 47,000; z-score at 25 µM; cat-ELCCA pre-miR-21 Dicer processing, chemiluminescence; active compounds read high; AID 1347074; in the data active = z-score above about 3, passing the limit was not always enough;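 note: higher signal means more uncleaved substrate so more Dicer inhibition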
Target sequence (Q9UPY3 whole entry, looked up): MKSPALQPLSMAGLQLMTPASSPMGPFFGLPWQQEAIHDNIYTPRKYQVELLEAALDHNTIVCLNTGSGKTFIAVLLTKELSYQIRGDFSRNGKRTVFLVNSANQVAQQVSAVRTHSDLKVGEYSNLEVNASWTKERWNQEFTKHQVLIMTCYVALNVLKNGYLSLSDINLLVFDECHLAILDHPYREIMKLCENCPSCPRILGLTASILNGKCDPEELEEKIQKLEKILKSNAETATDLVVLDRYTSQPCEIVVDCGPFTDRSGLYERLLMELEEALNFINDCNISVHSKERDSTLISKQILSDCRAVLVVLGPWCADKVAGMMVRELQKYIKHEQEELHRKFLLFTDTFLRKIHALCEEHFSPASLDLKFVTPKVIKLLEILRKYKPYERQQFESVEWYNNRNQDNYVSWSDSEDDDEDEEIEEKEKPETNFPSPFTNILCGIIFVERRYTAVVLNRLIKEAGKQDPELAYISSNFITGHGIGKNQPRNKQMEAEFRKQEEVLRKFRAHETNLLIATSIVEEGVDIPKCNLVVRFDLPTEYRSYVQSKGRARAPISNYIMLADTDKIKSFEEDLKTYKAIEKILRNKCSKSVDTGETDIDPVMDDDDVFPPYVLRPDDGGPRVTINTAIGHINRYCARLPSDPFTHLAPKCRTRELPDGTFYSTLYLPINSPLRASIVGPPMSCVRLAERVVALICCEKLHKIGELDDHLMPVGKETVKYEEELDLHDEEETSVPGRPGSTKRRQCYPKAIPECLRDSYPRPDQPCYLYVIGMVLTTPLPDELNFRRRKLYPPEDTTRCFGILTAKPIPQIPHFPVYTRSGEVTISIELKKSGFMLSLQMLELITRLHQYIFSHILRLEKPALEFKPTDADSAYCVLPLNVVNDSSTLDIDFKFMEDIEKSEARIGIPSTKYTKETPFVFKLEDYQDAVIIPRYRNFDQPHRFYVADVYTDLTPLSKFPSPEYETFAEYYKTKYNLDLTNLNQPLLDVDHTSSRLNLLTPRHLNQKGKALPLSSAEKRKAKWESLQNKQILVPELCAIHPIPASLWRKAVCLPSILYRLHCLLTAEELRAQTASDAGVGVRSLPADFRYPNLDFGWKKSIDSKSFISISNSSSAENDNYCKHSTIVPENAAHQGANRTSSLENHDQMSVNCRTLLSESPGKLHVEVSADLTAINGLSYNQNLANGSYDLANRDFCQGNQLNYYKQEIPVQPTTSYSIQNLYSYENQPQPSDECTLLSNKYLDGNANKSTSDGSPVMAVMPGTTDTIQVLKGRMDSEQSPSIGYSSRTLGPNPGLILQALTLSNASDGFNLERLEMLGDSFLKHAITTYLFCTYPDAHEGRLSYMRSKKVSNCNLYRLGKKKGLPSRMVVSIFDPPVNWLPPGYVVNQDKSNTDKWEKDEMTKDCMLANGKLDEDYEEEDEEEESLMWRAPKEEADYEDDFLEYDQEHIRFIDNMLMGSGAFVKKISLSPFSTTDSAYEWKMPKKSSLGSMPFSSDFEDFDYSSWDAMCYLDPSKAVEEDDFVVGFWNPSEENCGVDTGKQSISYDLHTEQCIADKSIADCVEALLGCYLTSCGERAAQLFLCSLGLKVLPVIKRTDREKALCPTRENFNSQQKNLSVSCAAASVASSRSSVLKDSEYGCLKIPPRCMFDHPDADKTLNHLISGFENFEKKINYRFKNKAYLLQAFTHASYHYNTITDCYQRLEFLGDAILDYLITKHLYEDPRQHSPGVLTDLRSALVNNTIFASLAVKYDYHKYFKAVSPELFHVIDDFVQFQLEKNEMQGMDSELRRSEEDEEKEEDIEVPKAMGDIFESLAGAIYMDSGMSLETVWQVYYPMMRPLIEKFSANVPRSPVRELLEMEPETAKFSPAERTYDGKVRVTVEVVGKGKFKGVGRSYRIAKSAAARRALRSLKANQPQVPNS
A number is an active result; i = inactive. Shown is part of a subset that was picked to be rich in hits.

SMILES | Dicer processing
CCOc1ccc(S(=O)(=O)N2CCSC2c2ccc(Br)cc2)cc1 (centres undefined) | i
Cn1c2c(c(=O)n(C)c1=O)C(c1cccc(OC(=O)c3ccccc3)c1)C1=C(N2)c2ccccc2C1=O (centres undefined) | i
Cc1onc(-c2c(Cl)cccc2Cl)c1-c1noc(CSc2ccccn2)n1 | i
Cc1ccc(NC(=S)Nc2ccccc2C)c(C)c1 | i
Fc1ccc(-n2nnnc2-c2cnn(-c3ccccc3Cl)c2C(F)(F)F)cc1 | i
CN(C)c1ccc(C2C3C(=O)N(Cc4ccccc4)C(=O)C3ON2c2ccccc2)cc1 (centres undefined) | 3.3
CCN(CC)CCn1c(C)nc2ccccc21 | i
COC(=O)COc1ccc2c(c1)C(=O)c1cc(OCC(=O)OC)ccc1-2 | i
CCCCCc1ccc(-c2nc(SCC(=O)c3ccccc3)n[nH]2)cc1 | i
Nc1ncc(-c2nnnn2-c2ccc(F)cc2)c(C(F)(F)F)n1 | i
O=c1oc2ccccc2n1Cc1ccc(Cl)cc1 | i
Cc1onc(-c2c(Cl)cccc2Cl)c1NC(=O)OCCOc1ccc(Cl)cc1Cl | i
CSc1nc2ccccc2[nH]1 | i
Cc1ccc(S(=O)(=O)Nc2ccc(O)c(S(=O)(=O)c3ccc(C)cc3)c2)cc1 | 4
Cc1cc2c(cc1C)[n+](C)cn2CC(O)COc1cccc(Cl)c1 (centres undefined) | i
O=C(O)C(Cc1c[nH]c2ccccc12)N1C(=O)C2CCCCC2C1=O (centres undefined) | i
COC(=O)C1=C(C)NC(C)=C(C(=O)OC(C)C)C1c1cccc2nonc12 (centres undefined) | i
CCN1CCN(Cc2c(C)[nH]c3ccc(C)cc3c2=O)CC1 | i
Cc1ccc2c(c1)-c1cc(C)nn1C(c1ccc(C(=O)O)cc1)N2 (centres undefined) | i
COc1ccccc1C1C2=C(Nc3c1c(=O)[nH]c(=O)n3C)c1ccccc1C2=O (centres undefined) | i
COc1ccc(S(=O)(=O)NCCNC(=O)N2CCOCC2)cc1 | i
Cc1onc(-c2c(F)cccc2Cl)c1C(=O)Nc1nc(-c2ccc(F)c(F)c2)cs1 | i
O=c1oc2c(-c3ccccc3)n[nH]c(=O)c2c2c1CCC2 | i
O=C1C(=O)N(CCCN2CCOCC2)C(c2cccc(Br)c2)/C1=C(\O)c1ccccc1 (centres undefined) | i
Cn1ccnc1SCC(=O)Nc1nc2ccccc2s1 | i
SMILES | Dicer processing
CN1CCC(=NOC(=O)Nc2ccc(Cl)cc2)CC1 | i
CSC(=Nc1cccc(C(F)(F)F)c1)N1CCCC1 | i
O=C(Nc1ccc(Sc2ccccc2)nc1Sc1ccccc1)c1cccs1 | i
COc1ccc(S(=O)(=O)N2CCSC2c2ccccc2)cc1 (centres undefined) | i
O=C1c2oc3ccc(Cl)cc3c(=O)c2C(c2ccc(O)cc2)N1Cc1ccccc1 (centres undefined) | i
Cc1c2c(n3c(nc4ccccc43)c1C#N)N(Cc1cccnc1)CC2 | i
Cc1ccc(S(=O)(=O)Nc2ccc(-c3cn4cccc(C)c4n3)cc2)cc1C | 8.6
Cc1cc(/C=C2\N=COC2=O)ccc1C(F)(F)F | 4.1
NS(=O)(=O)c1ccc(NC(=O)C2CCCCC2)cc1 | i
Cc1ccc2ncnc(NC(CO)C(=O)O)c2c1 (centres undefined) | i
COC(=O)CSC1=C(C#N)C(c2cccc(Cl)c2)CC(=O)N1 (centres undefined) | i
CCOc1c(N2CC(C)OC(C)C2)c(=O)c1=O (centres undefined) | 5.98
CCn1c2c(c(=O)[nH]c1=O)C(c1ccc(F)cc1)C1=C(N2)c2ccccc2C1=O (centres undefined) | i
CCOC(=O)N1CCc2c(sc3c2C(=O)NC(c2ccccc2O)N3)C1 (centres undefined) | i
O=C(NNC(=O)c1ncc(C(F)(F)F)cc1Cl)c1ccc(Cl)cc1 | i
Cc1ccc(NS(=O)(=O)c2ccc(Cl)cc2)c(N)c1 | i
CC(C)(C)NC(=O)c1cc2nc(-c3ccc(Br)cc3)cc(C(F)(F)F)n2n1 | i
CCCOc1ccc(C2c3c(oc4ccccc4c3=O)C(=O)N2c2nnc(C)s2)cc1 (centres undefined) | i
C=CCOc1cccc(C2c3c(oc4ccccc4c3=O)C(=O)N2c2nncs2)c1 (centres undefined) | i
O=C1/C(=C/c2cccs2)CCCc2ccccc21 | i
O=S(=O)(Nc1ccc(Oc2ccc(F)cc2)nc1)c1cccc2cccnc12 | i
COc1ccc(S(=O)(=O)N2CCSC2c2ccccc2OC)cc1 (centres undefined) | i
CCCOC(=O)C(C)Oc1ccc2c(=O)c(-c3ccc(Cl)cc3)coc2c1 (centres undefined) | 3.2
Cc1c(Cl)cccc1NC(=S)NNC(=O)CC#N | i
C#Cc1cccc(NC(=O)c2ccccc2)c1 | i
SMILES | Dicer processing
O=C(CSc1nnc2n1CCCN2C(=O)Nc1ccccc1)c1ccc([N+](=O)[O-])cc1 | i
Cn1c(NC2CCN(Cc3ccccc3)CC2)cc(=O)n(C)c1=O | i
O=C(c1ccc(Cl)cc1)c1c(O)cc(-c2ccc(Cl)cc2)oc1=O | i
Cc1cccc(S(=O)(=O)Nc2cccc(-c3cn4ccc(C)cc4n3)c2)c1 | i
COc1ccccc1N1CC(=O)NC1=O | i
N#C/C(=N\Nc1ccc(F)cc1)C(=O)NCC1CCCO1 (centres undefined) | 3.8
Cc1ccc(S(=O)(=O)Nc2ccc(O)c3ncccc23)cc1 | 15
O=[N+]([O-])c1cc(Br)cnc1Sc1n[nH]c(-c2ccccc2)n1 | i
CCOC(=O)C(=CNNS(=O)(=O)c1cc(C(F)(F)F)cc(C(F)(F)F)c1)C(=O)OCC | i
CCC(C(=O)Nc1ccc(C(F)(F)F)cc1)c1ccccc1 (centres undefined) | i
O=c1ccn(-c2ccc(Cl)cc2)nc1-c1ccnc(-c2ccccc2)n1 | i
O=C1CSC(c2ccc(Cl)cc2)N1c1ccccc1 (centres undefined) | i
COc1ccc(C(C)=O)cc1CS/C(=N/S(=O)(=O)c1ccccc1)Nc1cccc(F)c1 | i
CCOc1cccc(C2c3c(oc4ccccc4c3=O)C(=O)N2c2ccccn2)c1 (centres undefined) | 5.9
Cc1cc(Nc2nnc(-c3cccnc3Oc3ccccc3)s2)ccc1Br | i
COc1ccc(C2SCCN2S(=O)(=O)c2ccc(C)cc2)cc1 (centres undefined) | i
Cc1oc2ccc(OC(=O)N3CCOCC3)cc2c1C(=O)OC(C)C | i
Cc1ccc(N2C(=O)C3C4C=CC(CC4)C3C2=O)c(Br)c1 (centres undefined) | i
COc1ccc(N2CC(O)=C(c3nc4ccccc4c(=O)[nH]3)C2=N)cc1Cl | i
Cc1cc(C)n(CC(O)Cn2c(C)c(C)c3ccccc32)n1 (centres undefined) | i
CCOC(=O)c1c(C)n(C)c2ccc(O)cc12 | i
COc1ccc(Oc2nc3c(c(=O)n(Cc4ccc(Br)cc4)c(=O)n3C)n2C)cc1 | 4.1
CC(C)OC(=O)Cn1c(=O)oc2ccccc21 | 3.97
N#CCC(=O)c1cccc(C(F)(F)F)c1 | i
CCOC(=O)c1cc(-c2nc(C(=O)NN)cs2)c(C)nc1C(F)(F)F | i
SMILES | Dicer processing
Nc1cccc(NC(=O)c2ccccc2O)c1 | 5.9
COC(=O)c1sc(-c2ccccc2)cc1N | i
COC(=O)C1CCN(C(=O)C2c3ccccc3Oc3ccccc32)CC1 | 5
O=C(c1ccc(Br)cc1)N1CC2C3CCC(O3)C2C1 (centres undefined) | i
Cc1cc(C)nc(SCC(=O)c2ccc(F)cc2F)n1 | 3.7
Cc1ccc(-c2cc(O)cc3sc(=O)oc23)cc1Cl | 5.27
CCOC(=O)c1c(C)oc2ccc(NS(=O)(=O)c3ccc(Cl)cc3)cc12 | 3.59
CN1C(=O)C(O)(CC(=O)c2ccc(C(C)(C)C)cc2)c2ccccc21 (centres undefined) | i

Screens from PubChem BioAssay.
